Bioluminescence data for 38 molecules are collected here from the supplement of paper PMC10811239.

The assay deals with LEGO organoid PTCC (PTEN-/-; TP53-/-; CDKN2A-/-; CDKN2B-/-). As to the kind of experiment: bioluminescence (viable cell) signal fold change after vs before treatment, normalised to DMSO (ratio); higher = more tumour cell growth / less inhibition. Particulars: 10 µM; treatment time 6 days. As to the method:
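Luc2-labelled iPSC-derived glioblastoma-like organoids (LEGOs, genotypes PT = PTEN-/-;TP53-/-, PTCC = plus CDKN2A/B-/-, PTN = plus NF1-/-) were treated with 10 uM drug for 6 days (applied every other day) at 37 C. Bioluminescence imaging was done before treatment and 2 days after the last dose. BLI signals were normalised to the DMSO control on the same day and then to the pre-treatment signal (N=3).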
For `CCc1nc(N)nc(N)c1-c1ccc(Cl)cc1` [Pyrimethamine], the bioluminescence came out at 1.06.

Take `Cl.O=C1CN2Cc3c(ccc(Cl)c3Cl)NC2=N1` [Anagrelide hydrochloride]: the bioluminescence is 0.834.

`CCC(CC)O[C@@H]1C=C(C(=O)O)C[C@H](N)[C@H]1NC(C)=O` [Oseltamivir acid]: the bioluminescence came out at 0.404.

`CNS(=O)(=O)Cc1ccc2[nH]cc(CCN(C)C)c2c1.O=C(O)CCC(=O)O` [Sumatriptan succinate]: the bioluminescence was determined as 0.433.

As to `C=CC(=O)Nc1cc(Nc2nccc(-c3cn(C)c4ccccc34)n2)c(OC)cc1N(C)CCN(C)C` [Osimertinib], the bioluminescence is 0.0861.

`C#Cc1cccc(Nc2ncnc3cc(OCCOC)c(OCCOC)cc23)c1.Cl` [Erlotinib hydrochloride]: the bioluminescence was 1.66.

Turning to `Cc1oncc1C(=O)Nc1ccc(C(F)(F)F)cc1` [Leflunomide], the bioluminescence stood at 1.3.

Regarding `CN(C/C=C/C#CC(C)(C)C)Cc1cccc2ccccc12` [Terbinafine], the bioluminescence stood at 1.04.

For `CCCCN1CCCCC1C(=O)Nc1c(C)cccc1C.Cl` (stereo not drawn) [Bupivacaine hydrochloride], the bioluminescence amounted to 1.22.

For the molecule `CN(C)CCC[C@@]1(c2ccc(F)cc2)OCc2cc(C#N)ccc21.O=C(O)C(=O)O` [Escitalopram Oxalate], the bioluminescence is 0.773.

For `NCC[C@H](O)C(=O)N[C@@H]1C[C@H](N)[C@@H](O[C@H]2O[C@H](CN)[C@@H](O)[C@H](O)[C@H]2O)[C@H](O)[C@H]1O[C@H]1O[C@H](CO)[C@@H](O)[C@H](N)[C@H]1O.O=S(=O)(O)O.O=S(=O)(O)O` [Amikacin disulfate], the bioluminescence was 1.21.

As to `CN1[C@@H]2CC[C@H]1C[C@@H](OC(c1ccccc1)c1ccccc1)C2.CS(=O)(=O)O` [Benztropine mesylate], the bioluminescence came out at 0.793.

As to `CN(C)CCCN1c2ccccc2CCc2ccc(Cl)cc21.Cl` [Clomipramine hydrochloride], the bioluminescence was found to be 0.71.

`CNCC[C@@H](Oc1ccccc1C)c1ccccc1.Cl` [Atomoxetine hydrochloride]: the bioluminescence was found to be 1.04.

For the molecule `CC(C)c1nc(CN(C)C(=O)N[C@H](C(=O)N[C@@H](Cc2ccccc2)C[C@H](O)[C@H](Cc2ccccc2)NC(=O)OCc2cncs2)C(C)C)cs1` [Ritonavir], the bioluminescence was 2.

Turning to `Nc1nc2c(ncn2COCCO)c(=O)[nH]1` [Aciclovir], the bioluminescence came out at 2.16.

Consider `Cl.OC(CCN1CCCCC1)(c1ccccc1)C1CCCCC1` (racemic) [DL-trihexyphenidyl hydrochloride], for which the bioluminescence was found to be 0.966.

As to `CCCC(CCC)C(=O)[O-].[Na+]` [Valproic acid sodium salt], the bioluminescence stood at 1.23.

On to `C[C@@H]1O[C@]2(CS1)CN1CCC2CC1.C[C@@H]1O[C@]2(CS1)CN1CCC2CC1.Cl.Cl.O` [Cevimeline hydrochloride hemihydrate], for which the bioluminescence turned out to be 1.04.

For `Nc1ncnc2c1ncn2[C@@H]1O[C@H](CO)[C@@H](O)[C@H]1OP(=O)(O)O` [Adenosine-2'-monophosphate], the bioluminescence is 1.96.

For the molecule `O=c1cc(O)c(Cl)c[nH]1` [Gimeracil], the bioluminescence came out at 0.774.

As to `CCCN(CCc1cccs1)[C@H]1CCc2c(O)cccc2C1` [Rotigotine], the bioluminescence was 2.02.

Take `CCOC(=O)N1CC\C(CC1)=C1\c2ccc(Cl)cc2CCc2cccnc12` [Loratadine]: the bioluminescence was found to be 1.05.

As to `Nc1nc(NC2CC2)c2ncn([C@H]3C=C[C@@H](CO)C3)c2n1` [Abacavir], the bioluminescence was determined as 1.46.

As to `CO/N=C(\C(=O)N[C@@H]1C(=O)N2C(C(=O)[O-])=C(COC(C)=O)CS[C@H]12)c1csc(N)n1.[Na+]` [Cefotaxime sodium], the bioluminescence is 1.45.

On to `CC[C@H](C)C(=O)O[C@H]1C[C@@H](C)C=C2C=C[C@H](C)[C@H](CC[C@@H]3C[C@@H](O)CC(=O)O3)[C@H]21` [Lovastatin], for which the bioluminescence is 1.02.

Take `CCCN(CCC)CCc1cccc2c1CC(=O)N2.Cl` [Ropinirole hydrochloride]: the bioluminescence was 1.02.

In the case of `O=C(O)c1cccnc1` [Niacin], the bioluminescence stood at 2.03.

`C#Cc1cccc(Nc2ncnc3cc(OCCOC)c(OCCOC)cc23)c1` [Erlotinib]: the bioluminescence amounted to 4.27.

On to `CO[C@@H]1[C@H](N(C)C(=O)c2ccccc2)C[C@H]2O[C@]1(C)n1c3ccccc3c3c4c(c5c6ccccc6n2c5c31)C(=O)NC4` [Midostaurin], for which the bioluminescence worked out at 1.65.

As to `CC/C(=C(/CC)c1ccc(O)cc1)c1ccc(O)cc1` [Diethylstilbestrol], the bioluminescence came out at 0.673.

`Cc1cnc(NC(=O)C2=C(O)c3ccccc3S(=O)(=O)N2C)s1` [Meloxicam]: the bioluminescence stood at 1.15.

As for `Cc1ccnc2c1NC(=O)c1cccnc1N2C1CC1` [Nevirapine], the bioluminescence amounted to 0.901.

As for `CN[C@H](CC(C)C)C(=O)N[C@H]1C(=O)N[C@@H](CC(N)=O)C(=O)N[C@H]2C(=O)N[C@H]3C(=O)N[C@H](C(=O)N[C@H](C(=O)O)c4cc(O)cc(O)c4-c4cc3ccc4O)[C@H](O)c3ccc(c(Cl)c3)Oc3cc2cc(c3O[C@@H]2O[C@H](CO)[C@@H](O)[C@H](O)[C@H]2O[C@H]2C[C@](C)(N)[C@H](O)[C@H](C)O2)Oc2ccc(cc2Cl)[C@H]1O` [Vancomycin], the bioluminescence is 0.957.

Consider `Cl.NC12CC3CC(CC(C3)C1)C2` [Amantadine hydrochloride], for which the bioluminescence was determined as 1.07.

As for `COC(c1ccccc1)(c1ccccc1)[C@H](Oc1nc(C)cc(C)n1)C(=O)O` [Ambrisentan], the bioluminescence came to 1.39.

Take `CN(C)CCCN1c2ccccc2CCc2ccccc21.Cl` [Imipramine hydrochloride]: the bioluminescence came out at 0.82.

For `COc1ccc2c(c1)c(CC(=O)O)c(C)n2C(=O)c1ccc(Cl)cc1` [Indometacin], the bioluminescence stood at 1.24.
